According to PubChem BioAssay AID2730 (National Center for Advancing Translational Sciences (NCATS), 2010):
This is one part of the list. Records with an inconclusive call do not appear. Active and inactive are the calls of the source. Calls follow the shape of the dose curve; as a rule, active = well fitted inhibition curve with a large enough effect; inconclusive = small, poorly fitted or top-dose-only effect; inactive = no such curve, though single readings can be large or run the other way.

Test: High Content Assay for Compounds that inhibit the Assembly of the Perinucleolar Compartment: Confirmation of PNC Inhibition
Details: PC3M PTB-GFP, PNC prevalence imaging, 16 h; series mostly up to 46.1 µM
Source text: High Content Assay for Compounds that inhibit the Assembly of the Perinucleolar Compartment NIH Chemical Genomics Center [NCGC] NIH Molecular Libraries Probe Centers Network [MLPCN] MLPCN Grant: MH082371-01A2 Assay Submitter (PI): Sui Huang, Northwestern University, Feinberg School of Medicine, Cell and Molecular Biology, Chicago, Illinois. The perinucleolar compartment (PNC) is a non-membrane-bound nuclear subdomain that is associated with but structurally distinct from the nucleolus. The PNC is a heritable trait, in which the number of PNCs per cell in daughter cells often mimics that of their mother cells. The PNC is heterogeneous in shape, is stable through interphase, disassembles during mitosis, and reassembles in early G1. The PNC is concentrated with newly synthesized RNA polymerase III (pol III) RNAs (MRP RNA, RNAse P H1 RNA, hY RNAs[hY1, 2, 5], Alu RNA, and SRP [7SL] RNA) and RNA binding proteins (nucleolin, PTB, CUG-BP, KSRP, Raver1, Raver2, and Rod). […] Extensive in vitro studies have shown that the PNC is unique to tumor cells and preferentially forms in tumor cells derived from solid tissues. Examination of cancer cell lines from various origins and malignant capacities has shown that PNC prevalence correlates with the malignancy of tumors and has the potential to be developed as a pan-cancer prognostic marker. […] Although the PNC is associated with a DNA locus and a handful of components have been identified, much remains to be investigated regarding the structure and function of the PNC and its mechanistic link to cancer. We have previously shown that PNC prevalence reduction is a valid strategy to identify compounds that can be used to study the structure and function of the PNC. It is necessary, however, to create a screening platform that is able to test a large number of compounds in an automated fashion. Here we report the development and robustness of an automated whole-cell phenotypic image-based screening assay that is capable of identifying such compounds. Compounds active in the primary screen were then re-screened in concentration-response to confirm activity.
PNC High Content Imaging Assay Procedure: 1. Cells at a density of 75-90% confluency in T175 flasks were harvested using 7 ml TrypLE Express cell dissociation reagent. After dissociation (5 minutes room temperature incubation) 10 ml of complete media was added to the TrypLE/cell suspension. The liquid was transferred to a 50 ml Conical tube and cells were pelleted at 1000 RPM for 5 min. Supernatant was removed and cells were resuspended to a final density of 150-200 cells/ul in complete media. 2. Cells were plated in 5 ul volume (750-1000 cells/well) into 1536 well Black uclear Aurora Low Base plates and allowed to recover and adhere at 37 C in a humidified 5% CO2 incubator for 4 hours. 3. After 4 hour incubation, compound libraries (23 nl of […] in columns 5-48) were transferred to the plates in duplicate using a 1536 well pintool. Camptothecin positive control (59 uM final) was added to column 2 and 1:3 dilutions of camptothecin was added to column 3. DMSO negative controls were present in columns 1 and 4. 4. After a 16 hour incubation in the 37 C incubator, cells were fixed by the addition of 4 ul of 6% EM grade paraformaldehyde (containing 0.1% triton X 100) directly to the cells. The plates were incubated at room temperature for 20 minutes. […]

Row | Structure (SMILES) | Potency
1 | N=c1c2c(-c3ccccc3)c(-c3ccccc3)n(Cc3ccccc3)c2ncn1CCCO | 4.47 µM (active)
2 | COC(=O)c1ccc(CSc2ccccc2C)o1 | inactive
3 | COC(=O)C1=C(C)N(c2ccc(Br)cc2)C(=O)/C1=C\c1ccco1 | inactive
4 | Cn1c2ccccc2c(=O)c2c(=O)n(Cc3ccco3)c(COc3ccccc3)nc21 | 11.2 µM (active)
5 | CCOC(=O)c1c(-c2cccc(C)c2)csc1NC(=O)c1c(-c2ccccc2)noc1C | 2.51 µM (active)
